Structures are written as SMILES.
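Further: KINOMEscan kinase panel screen.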

The first test has as its system QSK. The following applies: concentration: 1 μM,replicates: in singlicate; n = 1.
As for `Cn1ccc2ncnc(Oc3ccc(NC(=O)Nc4ccnc(C(F)(F)F)c4)c(Cl)c3)c21`, the “%Inh” value was found to be 0%.

Regarding `Cc1ccc(CC(=O)N2CCc3cc(-c4cn(C)c5ncnc(N)c45)ccc32)cc1` [GSK2634758], the “%Inh” value was 0%.

Turning to `CS(=O)(=O)c1cccc(CNc2nc(Nc3ccc4c(c3)[C@@H]3C[C@@H]4CNC3=O)ncc2C(F)(F)F)c1`, the “%Inh” value amounted to 0%.

In the case of `CNC(=O)c1ccccc1Nc1nc(Nc2cccc(CS(C)(=O)=O)c2)ncc1C.O=CO` [GSK1520489], the “%Inh” value was 22%.

As for `Cn1ccc2ncnc(Oc3ccc(NC(=O)Nc4cccc(C(F)(F)F)c4)c(Cl)c3)c21`, the “%Inh” value is given as 0%.

For the compound `CN1CCN(CCNc2nc3cc(Oc4ccc(NC(=O)Nc5cc(C(F)(F)F)ccc5F)cc4)ccc3[nH]2)CC1.Cl.Cl` [GW768504], the “%Inh” value amounted to 0%.

As for `O=C(NCC1CC1)c1ccc(-c2cc(C(=O)NC3CC3)ccc2F)cc1` [GW810445], the “%Inh” value turned out to be 0%.

With `N#Cc1cccc(C(=O)NC2CCN(c3ccnc(Nc4ccc(F)cc4)n3)C2)c1` (centres unmarked) [GSK1379708], the “%Inh” value turned out to be 0%.

As for `FC(F)(F)c1cc(Br)cc(Nc2nccc(-c3cnn4ncccc34)n2)c1` [GW810578], the “%Inh” value was 12%.

Consider `Cc1ccn2nc(-c3ccc(F)cc3)c(-c3ccncc3)c2c1.Cl` [GW457859], for which the “%Inh” value is given as 0%.

In the case of `C[C@@H](Oc1cc(-n2cnc3cc(-c4cnn(C)c4)ccc32)sc1C(N)=O)c1ccccc1Cl` [GSK580432], the “%Inh” value amounted to 42%.

For the compound `Cn1ccc2ncnc(Oc3ccc(NC(=O)Nc4cncc(C(F)(F)F)c4)c(Cl)c3)c21`, the “%Inh” value was 0%.

On to `CS(=O)(=O)Nc1ccc(-c2ccnc3[nH]ccc23)cc1` [GSK993273], for which the “%Inh” value came out at 17%.

With `O=C(Nc1n[nH]c2cc(-c3ccco3)ccc12)C1CC1` [SB-737447], the “%Inh” value was 20%.

On to `OCCn1cc(-c2cnc3nnn(Cc4ccc5ncccc5c4)c3n2)cn1`, for which the “%Inh” value turned out to be 0%.

As to `Cc1ccc(Nc2ccnc(Nc3ccc4c(c3)CS(=O)(=O)C4)n2)cc1O.Cl` [GW579362], the “%Inh” value came to 9%.

As for `Cn1ccc2ncnc(Oc3ccc(NC(=O)Nc4cccc(C(F)(F)F)c4)c(F)c3)c21`, the “%Inh” value is recorded as 0%.

Regarding `CCOC(=O)N1CCC(n2cnc(-c3ccc(F)cc3)c2-c2ccnc(N)n2)CC1` [SB-219952], the “%Inh” value turned out to be 0%.

As to `CCn1c(-c2nonc2N)nc2cncc(Br)c21` [SB-738004], the “%Inh” value is given as 0%.

`Cl.c1ccc(Oc2ccc(Nc3ccnc4cc(-c5ccc(CN6CCNCC6)o5)ccc34)cc2)nc1` [GW567142]: the “%Inh” value came to 0%.

For `COc1cccc(C2=C(Nc3cccc(Cl)c3)C(=O)NC2=O)c1` [SB-341556], the “%Inh” value is 3%.

Turning to `CS(=O)c1ccc(-c2coc3ccc(-c4n[nH]c(=O)o4)cc23)cc1` (centres unmarked), the “%Inh” value is reported as 0%.

Take `COC(=O)Nc1nc2cc(Oc3ccc(NC(=O)Nc4cc(C(F)(F)F)ccc4Cl)cc3)ccc2[nH]1.Cl` [GW697465]: the “%Inh” value stood at 9%.

As for `Cn1cc(-c2cccc3c(N)c(C(N)=O)nnc23)cn1`, the “%Inh” value amounted to 3%.

For `C[C@@H]1CCN(C(=O)N2CCCC2)C[C@@H]1N(C)c1ncnc2[nH]ccc12`, the “%Inh” value is given as 0%.

As to `Cc1ccc2c(-c3ccnc(Nc4ccc(C(F)(F)F)cc4)n3)cnn2n1` [GW819776], the “%Inh” value is listed as 14%.

Regarding `C[C@@H](Oc1cc(-n2cnc3cc(-c4ccncc4)ccc32)sc1C(N)=O)c1ccccc1Cl` [GSK479719], the “%Inh” value is given as 9%.

With `CCNCC(Cc1ccccc1)NC(=O)c1cc(Br)c(-c2ccnc3[nH]ccc23)s1.Cl.Cl` (centres unmarked) [GSK1383280], the “%Inh” value stood at 0%.

As to `Cc1nnc(-c2ccc3occ(-c4ccc(S(C)=O)cc4)c3n2)o1` (centres unmarked), the “%Inh” value is listed as 0%.

For the compound `COc1cc2nccc(Nc3ccc(Oc4ccccc4)cc3)c2cc1OC.Cl` [GI261656], the “%Inh” value is recorded as 3%.

`COc1cccc(OC)c1C(=O)Nc1cccc(-c2nn3ccccc3c2-c2ccnc(Nc3cccc(F)c3)n2)c1` [GSK361065]: the “%Inh” value is 0%.

Take `COc1cc(Nc2nccc(N3CCC(NC(=O)c4cccc(C#N)c4)C3)n2)cc(OC)c1OC` (centres unmarked) [GSK1379751]: the “%Inh” value was 0%.

Regarding `O=C(Nc1cccc(C(F)(F)F)c1)c1cccc(Oc2ccc3nccn3n2)c1`, the “%Inh” value was determined as 6%.

Turning to `CC(C)c1nc(-c2cccc(NS(=O)(=O)c3ccccc3)c2)c(-c2ccnc(Nc3ccc4c(c3)CN(C)CC4)n2)s1` [GSK1649598], the “%Inh” value is recorded as 49%.

For `CN1CCN(CCCNc2nccc(-c3c(-c4ccc(F)cc4)nn4cc(C(N)=O)ccc34)n2)CC1` [GW622475], the “%Inh” value came to 30%.

As to `CC(=O)c1c(-c2ccncc2)[nH]c(-c2ccncc2)c1C` [GW493036], the “%Inh” value came to 0%.

As for `COC(=O)c1cccc(NC(=O)NC2CCN(c3ccnc(NCc4ccc(F)cc4)n3)CC2)c1` [GSK1379860], the “%Inh” value turned out to be 9%.

The subject of a further test is RAF1. The following applies: concentration: 1 μM,replicates: in singlicate; n = 1.
For the compound `Cn1ccc2ncnc(Oc3ccc(NC(=O)Nc4ccnc(C(F)(F)F)c4)c(Cl)c3)c21`, the “%Inh” value came out at 16%.

Consider `Cc1ccc(CC(=O)N2CCc3cc(-c4cn(C)c5ncnc(N)c45)ccc32)cc1` [GSK2634758], for which the “%Inh” value turned out to be 7%.

Turning to `CS(=O)(=O)c1cccc(CNc2nc(Nc3ccc4c(c3)[C@@H]3C[C@@H]4CNC3=O)ncc2C(F)(F)F)c1`, the “%Inh” value is recorded as 0%.

As for `CNC(=O)c1ccccc1Nc1nc(Nc2cccc(CS(C)(=O)=O)c2)ncc1C.O=CO` [GSK1520489], the “%Inh” value amounted to 2%.

As to `Cn1ccc2ncnc(Oc3ccc(NC(=O)Nc4cccc(C(F)(F)F)c4)c(Cl)c3)c21`, the “%Inh” value is 80%.

With `CN1CCN(CCNc2nc3cc(Oc4ccc(NC(=O)Nc5cc(C(F)(F)F)ccc5F)cc4)ccc3[nH]2)CC1.Cl.Cl` [GW768504], the “%Inh” value is 75%.

`O=C(NCC1CC1)c1ccc(-c2cc(C(=O)NC3CC3)ccc2F)cc1` [GW810445]: the “%Inh” value was 0%.

For `N#Cc1cccc(C(=O)NC2CCN(c3ccnc(Nc4ccc(F)cc4)n3)C2)c1` (centres unmarked) [GSK1379708], the “%Inh” value is on record as 2%.

Consider `FC(F)(F)c1cc(Br)cc(Nc2nccc(-c3cnn4ncccc34)n2)c1` [GW810578], for which the “%Inh” value is on record as 0%.

As to `Cc1ccn2nc(-c3ccc(F)cc3)c(-c3ccncc3)c2c1.Cl` [GW457859], the “%Inh” value is 15%.

On to `C[C@@H](Oc1cc(-n2cnc3cc(-c4cnn(C)c4)ccc32)sc1C(N)=O)c1ccccc1Cl` [GSK580432], for which the “%Inh” value stood at 13%.

`Cn1ccc2ncnc(Oc3ccc(NC(=O)Nc4cncc(C(F)(F)F)c4)c(Cl)c3)c21`: the “%Inh” value is recorded as 100%.

With `CS(=O)(=O)Nc1ccc(-c2ccnc3[nH]ccc23)cc1` [GSK993273], the “%Inh” value amounted to 12%.

With `O=C(Nc1n[nH]c2cc(-c3ccco3)ccc12)C1CC1` [SB-737447], the “%Inh” value stood at 0%.

In the case of `OCCn1cc(-c2cnc3nnn(Cc4ccc5ncccc5c4)c3n2)cn1`, the “%Inh” value is 0%.

As for `Cc1ccc(Nc2ccnc(Nc3ccc4c(c3)CS(=O)(=O)C4)n2)cc1O.Cl` [GW579362], the “%Inh” value came out at 42%.

Turning to `Cn1ccc2ncnc(Oc3ccc(NC(=O)Nc4cccc(C(F)(F)F)c4)c(F)c3)c21`, the “%Inh” value was found to be 80%.

For the compound `CCOC(=O)N1CCC(n2cnc(-c3ccc(F)cc3)c2-c2ccnc(N)n2)CC1` [SB-219952], the “%Inh” value is 0%.

Regarding `CCn1c(-c2nonc2N)nc2cncc(Br)c21` [SB-738004], the “%Inh” value came to 10%.

For `Cl.c1ccc(Oc2ccc(Nc3ccnc4cc(-c5ccc(CN6CCNCC6)o5)ccc34)cc2)nc1` [GW567142], the “%Inh” value was 0%.

In the case of `COc1cccc(C2=C(Nc3cccc(Cl)c3)C(=O)NC2=O)c1` [SB-341556], the “%Inh” value was determined as 11%.

For `CS(=O)c1ccc(-c2coc3ccc(-c4n[nH]c(=O)o4)cc23)cc1` (centres unmarked), the “%Inh” value is 20%.

Regarding `COC(=O)Nc1nc2cc(Oc3ccc(NC(=O)Nc4cc(C(F)(F)F)ccc4Cl)cc3)ccc2[nH]1.Cl` [GW697465], the “%Inh” value came out at 89%.

`Cn1cc(-c2cccc3c(N)c(C(N)=O)nnc23)cn1`: the “%Inh” value came out at 0%.

With `C[C@@H]1CCN(C(=O)N2CCCC2)C[C@@H]1N(C)c1ncnc2[nH]ccc12`, the “%Inh” value was 10%.

On to `Cc1ccc2c(-c3ccnc(Nc4ccc(C(F)(F)F)cc4)n3)cnn2n1` [GW819776], for which the “%Inh” value was 15%.

Take `C[C@@H](Oc1cc(-n2cnc3cc(-c4ccncc4)ccc32)sc1C(N)=O)c1ccccc1Cl` [GSK479719]: the “%Inh” value is reported as 13%.

On to `CCNCC(Cc1ccccc1)NC(=O)c1cc(Br)c(-c2ccnc3[nH]ccc23)s1.Cl.Cl` (centres unmarked) [GSK1383280], for which the “%Inh” value is given as 2%.

For the compound `Cc1nnc(-c2ccc3occ(-c4ccc(S(C)=O)cc4)c3n2)o1` (centres unmarked), the “%Inh” value amounted to 14%.

With `COc1cc2nccc(Nc3ccc(Oc4ccccc4)cc3)c2cc1OC.Cl` [GI261656], the “%Inh” value was 11%.

As to `COc1cccc(OC)c1C(=O)Nc1cccc(-c2nn3ccccc3c2-c2ccnc(Nc3cccc(F)c3)n2)c1` [GSK361065], the “%Inh” value was determined as 29%.

On to `COc1cc(Nc2nccc(N3CCC(NC(=O)c4cccc(C#N)c4)C3)n2)cc(OC)c1OC` (centres unmarked) [GSK1379751], for which the “%Inh” value came to 26%.

Regarding `O=C(Nc1cccc(C(F)(F)F)c1)c1cccc(Oc2ccc3nccn3n2)c1`, the “%Inh” value stood at 75%.

Turning to `CC(C)c1nc(-c2cccc(NS(=O)(=O)c3ccccc3)c2)c(-c2ccnc(Nc3ccc4c(c3)CN(C)CC4)n2)s1` [GSK1649598], the “%Inh” value came to 87%.

In the case of `CN1CCN(CCCNc2nccc(-c3c(-c4ccc(F)cc4)nn4cc(C(N)=O)ccc34)n2)CC1` [GW622475], the “%Inh” value is on record as 35%.

As to `CC(=O)c1c(-c2ccncc2)[nH]c(-c2ccncc2)c1C` [GW493036], the “%Inh” value stood at 41%.

`COC(=O)c1cccc(NC(=O)NC2CCN(c3ccnc(NCc4ccc(F)cc4)n3)CC2)c1` [GSK1379860]: the “%Inh” value is given as 15%.

For the origin of these results see PMC5540273 (PLoS ONE, 2017).
